# Measurements published in the supplement of paper PMC6897291.
# System: RIVA
# Test: growth inhibition by drug alone (1 - RLU/untreated control) (fraction); higher = stronger inhibition
# Settings: 177Lu-lilotomab satetraxetan 0 ug/ml
# Method: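 RIVA (RI-1) ABC-DLBCL cells were pretreated or not for 18 h with 0.5 ug/ml 177Lu-lilotomab satetraxetan (600 MBq/mg), washed and seeded (3000 cells/well) on 384-well plates pre-printed with the Selleck Cambridge Cancer Compound library. Viability was read by RealTime-Glo luminescence on days 3-6 after seeding. Effect = 1 - RLU/mean RLU of the 48 untreated no-drug control wells per plate; Bliss score = (M-E)/(1-Fa).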
Compound,"growth inhibition by drug alone (10 nM, time (day): 3)","growth inhibition by drug alone (10 nM, time (day): 4)","growth inhibition by drug alone (10 nM, time (day): 5)","growth inhibition by drug alone (10 nM, time (day): 6)","growth inhibition by drug alone (100 nM, time (day): 3)","growth inhibition by drug alone (100 nM, time (day): 4)","growth inhibition by drug alone (100 nM, time (day): 5)","growth inhibition by drug alone (100 nM, time (day): 6)"
Cc1ccnc(NS(=O)(=O)c2ccc(NC(=O)Nc3ccc(S(=O)(=O)Nc4nccc(C)n4)cc3)cc2)n1,0.0129,0.0204,-0.0366,-0.304,-0.284,-0.137,-0.166,-0.281
CCC[C@H](NC(=O)/C(C#N)=C/c1cccc(Br)n1)c1ccccc1,-0.0156,-0.0305,-0.179,-0.663,-0.455,-0.31,-0.323,-0.514
Cc1cnc(Nc2ccc(OCCN3CCCC3)cc2)nc1Nc1cccc(S(=O)(=O)NC(C)(C)C)c1,-0.231,-0.238,-0.322,-0.459,-0.338,-0.438,-0.41,-0.775
CC(c1cc2ccccc2s1)N(O)C(N)=O (stereo not given) [Zileuton],-0.0289,-0.0441,-0.104,-0.421,-0.161,-0.195,-0.186,-0.323
CC(C)c1onc(-c2c(Cl)cccc2Cl)c1COc1ccc(/C=C/c2cccc(C(=O)O)c2)c(Cl)c1,0.157,0.0681,0.0301,-0.185,0.0922,0.0619,0.0293,-0.0245
